Screening data: PubChem, National Center for Advancing Translational Sciences (NCATS)
KDM5B inhibitor – Primary screen for KDM5B Histone Demethylases FDH-coupled qHTS. Lysine-specific demethylase 5B (Homo sapiens), Q9UGL1. KDM5B demethylase, FDH-coupled NADH fluorescence (FDH is formaldehyde dehydrogenase). Potency, µM (series often up to 57.7 µM), hits mostly inhibitors. 220,000 tested, 2.6% active; also: potency is read from the fitted curve at half-maximal effect; 0% is about no effect; nearly all actives have a fitted effect of over 70% in size
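KDM5BΔAP (200 nM final) in 50 mM HEPES pH 7.5, 0.01% Tween-20 was preincubated 10 min at RT with compound over a concentration range. Substrate mix (H3K4me3 12.5 µM, α-KG 25 µM, Fe²⁺, ascorbate, NAD⁺, FDH) was added, and NADH fluorescence change over 30 min gave dose-response curves.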
IP6K1 inh – Primary qHTS assay for small molecule inhibitors of Inositol hexaphosphate kinase 1 (IP6K1); Inositol hexakisphosphate kinase 1 (Homo sapiens), Q92551; IP6K1 kinase, ADP-Glo luminescence, 2 h; active compounds read low; activity change, % (series mostly up to about 58 µM); 140,000 tested, 0.81% active; in the data active = activity change below about -25%; also: % is scaled to controls: 0 for no effect and ±100 for the full control effect
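ADP-Glo luminescence measures ADP made by human IP6K1 during a 2 h RT reaction with ATP/IP6 (mix at 1.3 mM/130 uM); top library doses 57.5 and 19.1 uM final.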
IP6K1 inh cnf – Confirmatory qHTS assay for small molecule inhibitors of Inositol hexaphosphate kinase 1 (IP6K1). 1,200 tested, 13% active. AID 1645852, 2021. shares compounds with IP6K1 inh. recombinant IP6K1 kinase, ADP-Glo luminescence, 2 h. Potency, µM (top dose mostly 49 µM), for inactives: at the top dose activity change, negative = inhibition, most hits filed as inhibitors; also: potency is read from the fitted curve at half-maximal effect; % is scaled to controls: 0 for no effect and ±100 for the full control effect; nearly all actives have a fitted effect of over 65% in size
An asterisk follows results filed as active; [ ] = dose if it differs, or a comment. In the library only some 2.7% were active in any assay of this set; here they are far more common. Unless noted, calls follow the shape of the dose curve; as a rule, active = well fitted inhibition curve with a large enough effect; inconclusive = small, poorly fitted or top-dose-only effect; inactive = no such curve, though single readings can be large or run the other way.

Results for CCc1noc(Cc2c(C)nn(-c3ccccc3)c2C)n1 ?
KDM5B inhibitor: inactive; IP6K1 inh: -28*; IP6K1 inh cnf: -15%

What do the screens show for `COc1ccc(OCC(=O)NCc2ccco2)c(C(=O)O)c1`?
KDM5B inhibitor: inactive

Results for Cc1c(O)nc(SCC(=O)Nc2ccc(Cl)cc2Cl)n(-c2ccc(F)cc2)c1=O ?
KDM5B inhibitor: inactive; IP6K1 inh: -27*; IP6K1 inh cnf: inconclusive

Results for CCN1/C(=C/C=C/c2sc3ccccc3[n+]2CC)Sc2ccccc21 ?
IP6K1 inh: -36*; IP6K1 inh cnf: inconclusive

Results for Cc1ccc2oc(C(=O)N3CCC(Cc4ccccc4)CC3)cc(=O)c2c1 ?
KDM5B inhibitor: inactive

Results for CC(=O)N1CCC(N2C[C@@H]3C[C@H](C2)c2c(NC(=O)NC4CCCCC4)ccc(=O)n2C3)CC1 ?
KDM5B inhibitor: inconclusive; IP6K1 inh: 17

What do the screens show for `CC(=O)N1CCCC2(C1)C(=NC1CCCC1)NC(=O)N2c1cc(F)cc(F)c1` (stereo not given)?
KDM5B inhibitor: inactive; IP6K1 inh: 9

Results for COc1ccc(OC(=O)c2nc(SCc3ccccc3F)ncc2Cl)cc1 ?
KDM5B inhibitor: inconclusive; IP6K1 inh: -34*; IP6K1 inh cnf: 8%

Results for Cc1ccc2nc(CSc3nnc(N4CCCCC4)n3-c3ccccc3)cn2c1 ?
KDM5B inhibitor: inactive

What do the screens show for `Cc1cccc(NC(=O)c2nn(C(C)C)c(=O)c3ccccc23)c1C`?
KDM5B inhibitor: inactive

Results for COc1ccc(OC)c(C2=NOC(C(=O)Nc3cc(C)nn3-c3ccccc3)C2)c1 (stereo not given) ?
KDM5B inhibitor: inactive

Results for O=C(NC1CC1)c1cc(C2CC2)nc2onc(C3CCNC3)c12 (stereo not given) ?
KDM5B inhibitor: inconclusive; IP6K1 inh: 1

Results for Clc1ccccc1-c1nc(-c2ccncc2)no1 ?
IP6K1 inh: -25*; IP6K1 inh cnf: inconclusive

What do the screens show for `O=C(CSc1nc2cc3ccccc3cc2[nH]1)Nc1cccc(C(F)(F)F)c1`?
KDM5B inhibitor: inactive[11.5 µM]; IP6K1 inh: -30*; IP6K1 inh cnf: -15%

What do the screens show for `Cc1ccc(-c2nc(S(=O)(=O)c3ccc(Cl)cc3)c(N3CCCCC3)o2)cc1`?
KDM5B inhibitor: inconclusive; IP6K1 inh: -34*; IP6K1 inh cnf: inconclusive

Results for COc1ccc(CC(=O)N2CCCN(c3nc4ncccc4o3)CC2)cc1 ?
KDM5B inhibitor: inactive; IP6K1 inh: 2

Results for O=C(Nc1ccc(Cl)cc1Cl)c1cnc2ccccc2n1 ?
KDM5B inhibitor: inactive

Results for O=C1Nc2ccccc2C1(c1ccc(O)cc1)c1ccc(O)cc1 ?
IP6K1 inh: 5

What do the screens show for `O=C1NC(=O)/C(=C/c2ccc3c(c2)OC(F)(F)O3)S1`?
IP6K1 inh: -37*; IP6K1 inh cnf: inconclusive

How did Cc1c(C(=O)N(Cc2ccccc2F)C2CCS(=O)(=O)C2)oc2ccccc12 (stereo not given) do in these assays?
KDM5B inhibitor: inactive; IP6K1 inh: -61*; IP6K1 inh cnf: -21%

How did COc1ccc(CC(=O)N[C@@H]2CN(c3ccncn3)C[C@H]2CO)cc1 do in these assays?
KDM5B inhibitor: inactive; IP6K1 inh: 0

What do the screens show for `Cc1ccc(NS(=O)(=O)c2ccc3[nH]c4c(c3c2)CCCC4)cc1N(C)C`?
KDM5B inhibitor: inconclusive; IP6K1 inh: -27*; IP6K1 inh cnf: -7%

How did Cc1cccc(NC(=O)Cc2csc(COc3cccc(C)c3)n2)c1 do in these assays?
KDM5B inhibitor: inactive; IP6K1 inh: -22

How did Cc1cc2cc(-c3c(C)noc3C)nc(NCCN(C)C)c2o1 do in these assays?
KDM5B inhibitor: inactive; IP6K1 inh: -7

Results for COc1cccc(-c2ccc(CN3CCCC3C(=O)NCC3CC3)cc2)c1 (stereo not given) ?
IP6K1 inh: 0

Results for COc1ccc(C2Cn3nnc(C(=O)N4CCN(C(=O)c5cc(F)ccc5Cl)CC4)c3CO2)cc1 (stereo not given) ?
KDM5B inhibitor: inactive; IP6K1 inh: 9
